Rows were chosen to be rich in hits. Some 6.5% of all compounds tested hit in one or more screens of this group.
Marburg entry inh – Marburg virus entry inhibition; Marburg virus pseudotyped entry inhibition, cell reporter; Potency, µM (top dose mostly 37.8 µM), for inactives: at the highest dose activity change, negative = inhibition, most hits filed as inhibitors; 300,000 compounds, 1.8% hits; calls by dose curve; tested in HEK293 cells; also: potency is read from the fitted curve at half-maximal effect
HCMV inh – inhibitors of human cytomegalovirus | HFF cells, HCMV-luciferase reporter, 72 h; stronger effect = lower value | activity change, negative = inhibition, % at 57.5 µM | 410,000 compounds, 4.5% hits; in the data active = activity change below about -60%; inconclusive = no clear call, values can overlap the other calls; inactive = above about -39%
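Compounds were evaluated in HFFs infected with an HCMV luciferase reporter virus (MOI 1 PFU/cell). Luciferase in lysates collected 72 h post infection served as the replication measure.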
FMDV antiviral – antivirals against foot and mouth disease virus | FMDV antiviral cell-based qHTS | Potency, µM (titrated, usually from 57.9 µM), without a hit: at the highest dose activity change, negative = inhibition, most hits filed as inhibitors | 410,000 compounds, 1.2% hits | AID 1159524; calls by dose curve; tested in HEK293T cells; also: read-out not given here; potency is read from the fitted curve at half-maximal effect; nearly all actives have a fitted effect of over 45% in size
VACV Venus inh – inhibitors of vaccinia virus (Venus reporter). Vaccinia virus Venus reporter expression, fluorescence. Potency, µM (highest dose often 36.5 µM), for inactives: at the top dose activity change, negative = inhibition, actives largely listed as inhibitors. 330,000 compounds, 0.46% hits. AID 720580; calls by dose curve; tested in A549 cells; also: potency is read from the fitted curve at half-maximal effect; nearly all actives have a fitted effect of over 30% in size
VACV mCherry inh – vaccinia inhibition (mCherry reporter). Potency, µM (doses to about 36.5 µM), for the others: top-dose activity change, negative = inhibition, actives largely listed as inhibitors. 310,000 compounds, 0.63% hits. AID 720579. Vaccinia virus mCherry reporter infection, fluorescence; calls by dose curve; tested in A549 cells; also: potency is read from the fitted curve at half-maximal effect; nearly all actives have a fitted effect of over 35% in size
Lassa entry inh – Lassa virus entry inhibition; AID 540256; Potency, µM (titrated, usually from 37.9 µM), for the others: at the top dose activity change, negative = inhibition, most hits filed as inhibitors; Lassa virus pseudotype entry inhibition, cell reporter; 300,000 compounds, 1.2% hits; calls by dose curve; tested in HEK293 cells; also: potency is read from the fitted curve at half-maximal effect; nearly all actives have a fitted effect of over 50% in size
Active calls of the source: *; i = inactive; ? = inconclusive; . = no result given; + = active, no number; [ ] = dose if it differs, or a comment. % is scaled to controls: 0 for no effect and ±100 for the full control effect.

SMILES | Marburg entry inh | HCMV inh | FMDV antiviral | VACV Venus inh | VACV mCherry inh | Lassa entry inh
CCC1=Nc2cc(C(=O)NC3CCCC3)ccc2Sc2ccc(Br)cc21 | ? | ? | -10.0% | -21.1%[7.34 µM] | -26.3%[7.34 µM] | ?
CC(C)C[C@H]1CN([C@@H](CC(C)C)CN2CCCC2CN2C(=S)NC[C@@H]2Cc2ccc(O)cc2)C(=S)N1CC1CCCCCC1 (some centres undefined) | . | -69.7* | ? | ? | ? | .
Cc1nc2c(nc1C)C(=O)c1ccccc1C2=O | 14.1µM* | ? | ? | 3.98µM* | 3.55µM* | ?
COc1cccc(CNC(=O)CN2C(=O)CSc3c2c(C)nn3-c2ccccc2)c1OC | . | -15.0 | 0.0% | 1.7% | 1.1% | -25.7%[46.1 µM]
O=c1c(S(=O)(=O)c2cccc(Cl)c2)cn(Cc2ccccc2)c2cc(N3CCCCC3)c(F)cc12 | . | -65.2* | 10.1% | -21.0% | -2.3% | ?
CCC(=O)c1ccc(OCC(=O)NC2CCN(Cc3ccccc3)CC2)cc1 | . | -104.9* | -2.3% | . | . | .
CCN(CC)c1cc(CS(=O)c2ccccc2)nc(-c2ccccc2)n1 (centres undefined) | ? | -60.7* | -28.8% | 0.0% | -3.5% | -8.9%
COc1cc(OC)c2c(c1)C(=O)OC2c1cc(OC)c(OC)cc1C (centres undefined) | . | . | . | -13.3% | -18.4% | .
COc1cccc2sc(Nc3nnc(-c4ccc(F)cc4)o3)nc12 | . | 30.2 | 14.5% | ? | ? | .
CN1CC(=O)Nc2cc(C(=O)O)ccc21 | . | ? | -7.2% | -15.0% | -14.6% | 23.2%[46.1 µM]
Cc1[nH]c2ccccc2c1/C=C/c1ccnc2ccccc12 | . | . | . | 79.9% | -28.9% | .
O=C1C=C(N2CCOCC2)c2ccccc2C1=O | 2.51µM* | -96.7* | ? | 11.2µM* | ? | ?
O=C(O)COc1ccccc1/C=N/NC(=O)c1cc(-c2ccccc2)nc2ccccc12 | -5.5% | + | -8.4% | -11.2% | -14.9% | 4.1%
CCOc1ccccc1N(CC(=O)NCC1CCCO1)C(=O)CNS(=O)(=O)c1ccccc1 (centres undefined) | -3.7%[46.1 µM] | -68.8* | 4.5% | -8.2% | -7.9% | 5.3%
COc1cccc(/C=C2\SC(=O)N(CC(=O)NC3C=CS(=O)(=O)C3)C2=O)c1 (centres undefined) | . | -69.1* | -29.4% | . | . | .
NC(=S)N/N=C/c1c(O)ccc2ccccc12 | . | ? | 2.1% | . | . | .
CC1=C(C(=O)OC2CCCCCCC2)C(c2ccc(O)cc2)NC(=O)N1 (centres undefined) | 0.3% | -38.0 | . | -19.4% | -23.0% | 2.59µM*
CC1CC(=O)C2=C(C1)Nc1ccccc1SC2c1ccc(F)cc1 (centres undefined) | -17.4% | 27.4 | -17.2% | . | . | -16.1%
COc1ccc(-c2nc3ccc(C)cn3c2NCc2ccccc2)cc1SC1CCCCC1 | . | . | 20µM* | ? | i | .
CCOC(=O)C1=C(CSc2nc(C)cc(C)c2C#N)OC(N)=C(C#N)[C@H]1c1cccs1 | -28.8%[46.1 µM] | . | . | . | . | .
COc1ccc(OC)c(C2CC(=O)c3c([nH]c(C(=O)OC(C)C)c3C)C2)c1 (centres undefined) | . | -70.5* | -4.7% | . | . | .
NC(=S)NN=Cc1nccc2c(C(F)(F)F)cccc12 | . | -73.8* | -11.3% | ? | ? | .
NC(N)=N/N=C/c1ccc(Cl)cc1Cl | 3.16µM* | -3.2 | 0.0% | ? | ? | ?
COc1ccc(C(=O)C(C)[n+]2ccc(C)c3ccccc32)cc1[N+](=O)[O-] (centres undefined) | . | -86.4* | -20.4% | . | . | .
COc1ccccc1CNc1ccc2c(c1)OC[C@H](CC(C)C)NS2(=O)=O | . | -27.5 | . | . | . | 9.8%[46.1 µM]
SMILES | Marburg entry inh | HCMV inh | FMDV antiviral | VACV Venus inh | VACV mCherry inh | Lassa entry inh
CCOCN(C(=O)Cn1cnc2cc(C)c(C)cc21)c1c(C)cccc1CC | ? | 6.8 | -13.2% | ? | -21.8% | -6.0%[46.1 µM]
CCCCOc1ccc(C(=O)NNC(=O)C2C3C=CC(C3)C2C(=O)O)cc1 (centres undefined) | . | -60.3* | 11.0% | . | . | .
Cn1c(N)c(C(=O)CSc2nn(-c3ccccc3)c(=S)s2)c(=O)n(C)c1=O | ? | ? | 25.1µM* | -8.2% | ? | ?
C=C1[C@@H](O)CN(Cc2ccc(OC)cc2)S1(=O)=O | . | . | . | 28.2µM* | ? | .
Cc1nc(SCc2ccc(C(=O)O)cc2)nc2c1CCCC2 | ? | -61.5* | ? | -19.4% | i | -28.3%[46.1 µM]
COc1ccc(Oc2c(Cl)cnn(-c3ccc(F)cc3)c2=O)cc1 | ? | -39.8 | 0.0% | -8.2% | . | ?
C/C(CC(=O)Nc1ccccn1)=N\NC(=O)c1ccccc1O | ? | -91.2* | 29.0% | -11.8% | 3.98µM* | ?
CCc1cccc2c(-c3ccccc3)nc(SCC(=O)Nc3ccccc3)nc12 | 1.7%[46.1 µM] | ? | -17.6% | -0.1% | 3.0% | 8.1%[46.1 µM]
C/C(=C\c1ccccc1F)C(=O)c1c(C)cc(C)[nH]c1=O | 5.2% | -18.7 | 11.5% | -11.7% | i | 0.3%
COc1cccc(/C=C2\SC(=O)N(CC(=O)NC3CCS(=O)(=O)C3)C2=O)c1 (centres undefined) | . | 0.0 | 5.1% | . | . | .
O=c1c2ccccc2nc(/C=C/c2cc(Br)ccc2O)n1CCCO | ? | -96.3* | 25.1µM* | ? | 11.2µM* | 10µM*
O=C(Nc1ccc(Nc2ccccc2)cc1)N1CCOCC1 | 15.3% | -63.4* | 3.5% | 3.7% | -6.9% | 4.0%
CCNC(=S)NNC(=O)c1cc(-c2ccc(OC)cc2)nc2ccccc12 | 0.651µM* | 133.9 | 11.2µM* | -18.2% | -15.6% | 3.26µM*
COc1cccc(CNC(=O)c2ccc(NC(=O)N3CCCCc4ccccc43)cc2)c1OC | . | -1.7 | -29.3% | -9.4% | -23.8% | -7.9%[46.1 µM]
Cc1ccccc1OCC(=O)NCC(=O)OCC(=O)c1ccc2c(c1)CCCC2 | . | . | . | -2.9% | 10.7% | .
C=CCNc1nc(-c2cc3ccccc3o2)cs1 | ? | -7.4 | -62.0% | -23.8% | -16.4% | 7.94µM*
CCCNC(=O)COC(=O)c1ccccc1C(=O)c1ccc(Cl)c([N+](=O)[O-])c1 | 3.16µM* | -113.3* | 11.2µM* | 14.1µM* | ? | ?
COC(=O)[C@]12CCCCC=C1N(Cc1ccc3c(c1)OCO3)C(=O)[C@H](CC(=O)NCc1cccc3ccccc13)C2 | . | -61.0* | -11.0% | ? | ? | .
Cn1nnc2cc(NC(=O)Nc3ccccc3F)ccc21 | . | 39.7 | 1.5% | -9.8% | -4.1% | .
Cc1cc(-c2ccc(C)c(S(=O)(=O)NCCc3ccco3)c2)on1 | . | 1.9 | 43.3% | . | . | .
CCCN1C(=O)c2[nH]nc(-c3ccccc3O)c2C1c1ccc(OCc2ccccc2)c(OC)c1 (centres undefined) | -21.2%[46.1 µM] | -84.1* | ? | -25.9% | ? | ?
CCc1ccn2cc(-c3cc(-c4ccccc4)no3)nc2c1 | . | -95.3* | 3.16µM* | . | . | .
COC(=O)C1CCN(Cc2ccc3c(c2)CN(C(=O)c2ncc(C)[nH]2)CCO3)CC1 | . | . | -12.0% | 5.8% | -8.2% | .
CCNC(=S)N/N=C/c1cc(C)ccc1C | 9.5% | -6.9 | -9.0% | -12.7% | -14.9% | -0.8%

Bioassay records deposited in PubChem by National Center for Advancing Translational Sciences (NCATS).
